Bioassay records deposited in PubChem by several laboratories.
F-actin modifier – modifiers of F-actin cytoskeleton organization, primary screen, imaging, HUVEC, phalloidin staining, high-content imaging | AID 836, 2007 | inhibition, % at 2 µM | 91,000 compounds, 0.18% hits | HUVEC TNFa F-actin phalloidin imaging;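 active = inhibition above the batch mean plus 3 SD and confirmed as a hit by visual image inspection, cut at about 30% in these data, passing the limit was not always enough; inconclusive = above the inhibition threshold but rejected on visual inspection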
E-sel TNF inh – E-selectin induction blockers in HUVEC – imaging, immunofluorescence, high content, primary screen; HUVEC TNFa-induced E-selectin immunofluorescence; inhibition, % at 2 µM; 120,000 compounds, 0.71% hits; AID 1246, 2008;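 active = inhibition above the batch mean plus 3 SD, and confirmed as a hit on visual image review, cut at about 43% in these data; inconclusive = passes the inhibition cutoff but fails visual image review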;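 also: 0% = TNF-stimulated DMSO wells and 100% = unstimulated control wells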
TNFa cytotox – cytotoxicity in TNFa-stimulated HUVEC, primary screen, cytotoxicity control for VCAM1 expression modulator project, imaging, Hoechst nuclei count | HUVEC TNFalpha-stimulated, Hoechst cell count | cell count reduction, % at 2 µM | 93,000 compounds, 0.17% hits | AID 848, 2007;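 active = cell count reduction exceeding the screen mean by over 5 SD, scaled to untreated wells per plate, cut at about 78% in these data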;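 also: cells counted after 24 h of TNF alpha exposure following the 1 h pretreatment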
S1P2 agonist – S1P2 receptor agonists, primary screen, cell-based; Sphingosine 1-phosphate receptor 2 (Homo sapiens), O95136; S1P2-expressing cell line, agonist reporter read-out; activation, % at 4.5 µM; 97,000 compounds, 0.46% hits; AID 729, 2007; in the data active = activation above about 16%;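 also: 0% = vehicle low control and 100% = maximal reference agonist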
Target sequence (O95136 whole entry, looked up): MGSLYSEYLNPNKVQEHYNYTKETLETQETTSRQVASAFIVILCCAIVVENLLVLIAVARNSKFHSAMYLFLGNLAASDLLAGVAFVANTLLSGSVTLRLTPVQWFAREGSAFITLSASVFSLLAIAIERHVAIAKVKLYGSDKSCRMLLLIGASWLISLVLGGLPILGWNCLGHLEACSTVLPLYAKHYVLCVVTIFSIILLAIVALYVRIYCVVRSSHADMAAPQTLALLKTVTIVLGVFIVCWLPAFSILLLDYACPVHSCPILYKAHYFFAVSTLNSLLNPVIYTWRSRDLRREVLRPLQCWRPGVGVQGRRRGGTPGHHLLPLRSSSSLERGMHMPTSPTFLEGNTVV
VCAM1 TNFa inh – inhibitors of TNFa-induced VCAM1 expression, primary screen, imaging, HUVEC, TNFa stimulus, immunofluorescence; 95,000 compounds, 0.48% hits; inhibition, % at 2 µM; HUVEC TNFa-induced VCAM-1 immunofluorescence, high-content imaging;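 active = inhibition above the batch mean plus 3 SD, with images confirmed as a hit by eye, cut at about 37% in these data; inconclusive = inhibition above that limit but hit not confirmed in images; inactive = inhibition not above that limit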;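 also: 0% = TNF-stimulated DMSO wells and 100% = unstimulated control wells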
S1P2 antag – human S1P2 receptor antagonists, primary screen, cell-based. AID 736, 2007. 97,000 compounds, 0.21% hits. inhibition, % at 5 µM. cell-based S1P2 antagonist assay, inhibition at 5 uM; in the data active = inhibition above about 45%;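 also: CRE beta-lactamase reporter cells expressing human S1P2 stimulated with S1P; 0% = agonist at EC80 alone and 100% = agonist plus reference antagonist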
* marks the source's active call; other numbers are inactive results; ? = inconclusive; nt = no result given. This is a sample that favours compounds with a hit; in the whole collection about 1.6% have one here.

SMILES	F-actin modifier	E-sel TNF inh	TNFa cytotox	S1P2 agonist	VCAM1 TNFa inh	S1P2 antag
CCOC(=O)N1CCN(C(=O)COc2cccc3c2CCN(Cc2ccccc2C)C3=O)CC1	nt	21	nt	nt	nt	nt
C/C(=N\NC(=S)NCc1ccccc1)c1ccc2ccccc2c1OC(F)F	nt	4	nt	nt	nt	nt
Cc1sc(NC(=O)C2CC=CCC2C(=O)O)c(C(=O)OC(C)C)c1C (stereo unspecified)	16	-4	-15	-4	-1	-4
COc1ccc(NC(=O)CCCc2c[nH]c3ccccc23)cc1OC	nt	-26	nt	nt	nt	nt
CCN(CC)c1ccc(C2C(C(=O)OCCOC(C)C)=C(C)NC3=C2C(=O)CCC3)cc1 (stereo unspecified)	nt	nt	-20	1	11	11
COc1cc2c(cc1OC)C1=C(C#N)CCC(=NC(=O)c3ccc(Cl)cc3)N1CC2	1	9	-18	55*	3	-14
Oc1ccc(N2CCN(c3ncnc4sc5c(c34)CCC5)CC2)cc1	23	nt	-18	-4	86*	-2
Nc1nc2nc(-c3ccc(OCc4ccccc4)cc3)cc(C(F)(F)F)n2n1	-8	0	-5	33*	12	-70
Cc1ccc2c(c1)N(C(=O)c1ccco1)C(C)(C)c1ssc(=S)c1-2	3	5	-13	0	1	-41
CCOC(=O)CCN(Cc1sccc1C)S(=O)(=O)c1ccc(F)cc1	-2	9	-5	-3	2	-25
COc1ccc(CCNC(=O)CSc2nc(-c3ccco3)cc(C(F)(F)F)n2)cc1OC	-24	68*	-19	-5	10	3
CC(C)(C)OC(=O)NNC(=O)NC12CC3CC(CC(C3)C1)C2	nt	66*	nt	nt	nt	nt
CCCOc1ccc(C(=O)C(c2ccccc2)N2CCOCC2)cc1 (stereo unspecified)	nt	-8	-24	-5	12	2
CCOC(=O)c1cc2c(=O)n3ccccc3nc2n(CCOC)c1=NC(=O)c1ccncc1	-18	-8	-12	19*	20	-15
COc1ccc(Cn2c(CCC(=O)O)nc3cccnc32)cc1	-16	nt	71	-6	93*	22
CCN(CC)c1ccc(/C=N/N2CCN(Cc3cccc4ccccc34)CC2)c(O)c1	8	-44	-6	-2	5	-2
COc1cccc(CSc2nnc(-c3ccco3)n2C)c1	9	3	-36	-5	-12	4
CCn1nnnc1-c1ccc(OC)c(S(=O)(=O)Nc2ccc(C)c(C)c2)c1	-1	13	5	-2	8	0
O=C(Nc1ccc2nc(SCc3ccc(Cl)cc3)sc2c1)c1ccccc1C(=O)N1CCOCC1	-19	53*	18	-6	26	13
CCC(C)c1ccccc1OCCOCCN1CCCC1 (stereo unspecified)	nt	-3	nt	nt	nt	nt
COCCNC(=O)c1ccccc1NC(=O)c1cccc([N+](=O)[O-])c1C	nt	60*	nt	nt	nt	nt
COc1ccccc1-c1cc(C(F)(F)F)nc(S(=O)(=O)CCCC(=O)N2CCCCC2C)n1 (stereo unspecified)	21	nt	-15	-4	71*	-6
Cn1c(=O)oc2cc(S(=O)(=O)NCC3CCCO3)ccc21 (stereo unspecified)	nt	9	nt	20*	nt	6
CC1CCCCN1C(=O)CN1C(=O)CN(C)C(=O)c2ccccc21 (stereo unspecified)	14	7	-12	-7	-6	0
COc1cccc(/C=N/NC(=O)c2nc(-c3ccccc3)cc(-c3ccccc3)n2)c1	-20	-6	-18	-4	-49	47*
SMILES	F-actin modifier	E-sel TNF inh	TNFa cytotox	S1P2 agonist	VCAM1 TNFa inh	S1P2 antag
Cc1cc(=O)oc2cc(NC(=O)CCC(=O)O)ccc12	-1	nt	-12	-6	12	-10
COc1cc(CCNc2ccc3nnc(-c4ccccc4)n3n2)cc(OC)c1OC	nt	-8	nt	nt	nt	nt
CCOC(=O)c1c(NC(=O)CN2C(=O)NC3(CCCCCC3)C2=O)sc(C)c1-c1ccc(C)cc1	nt	2	nt	nt	nt	nt
CCN(CC)c1ccc(NC(=O)COC(=O)/C=C/c2nc3ccccc3s2)cc1	nt	62*	nt	nt	nt	nt
Cc1ccc(CNC(=O)c2oc3ccc(S(=O)(=O)N4CCOCC4)cc3c2C)cc1	9	10	-31	-6	7	50*
COc1cc2nc(/C=C/c3ccc(N(C)C)cc3)sc2cc1SC	nt	14	nt	nt	nt	nt
COc1ccc(OC)c(C2CC(=O)c3c([nH]c(C(=O)OC(C)C)c3C)C2)c1 (stereo unspecified)	7	12	57	3	41*	-19
O=C(COC(=O)CCc1ccc(S(=O)(=O)N2CCOCC2)cc1)NC1CCCC1	nt	63*	nt	nt	nt	nt
O=C(O)C1C2C=CC(O2)C1C(=O)Nc1ccc(S(=O)(=O)Nc2ccccc2)cc1 (stereo unspecified)	38*	21	-16	-6	14	0
Cc1ccc(NC(=S)NCCc2ccc(S(N)(=O)=O)cc2)c(C)c1	6	nt	3	102*	2	13
CC1C/C(=C/c2cccn2C)C(=O)/C(=C/c2cccn2C)C1 (stereo unspecified)	5	-18	-6	-11	-8	59*
CCC(C)NC(=O)C1CCN(c2nc(OC)nc(OC)n2)CC1 (stereo unspecified)	7	29	0	22*	10	-4
COc1ccccc1N=c1oc2cc(O)ccc2cc1C(N)=O	4	29	1	45*	-6	-34
CCOc1ccc(CC(=O)NCC2(N3CCCCC3)CCCCC2)cc1	nt	-29	nt	nt	nt	nt
CCC(=O)c1ccc(N2CCOCC2)c(F)c1	-18	56*	-14	-5	5	-28
O=C(CSc1nnc(SCc2ccc(Cl)cc2)s1)N/N=C/c1c(Cl)cccc1Cl	nt	15	nt	nt	nt	nt
O=C(COC(=O)c1ccccc1C(=O)c1ccc(Cl)c([N+](=O)[O-])c1)NC1CCCCCC1	20	9	28	3	87*	59*
O=C(COC(=O)Cn1cnc2ccccc21)Nc1cc2c(cc1Cl)C(=O)c1ccccc1C2=O	nt	5	nt	nt	nt	nt
Cc1cc(/C=N/n2cnnc2)c(C)n1-c1ccc(OCc2ccc(Cl)cc2Cl)cc1	-23	-14	-3	-6	-12	74*
CCOc1ccc(NC2OC(CO)C(O)C(O)C2O)c([N+](=O)[O-])c1 (stereo unspecified)	nt	-35	nt	nt	nt	nt
CCc1ccc(-c2nc(NC(=S)NC(=O)c3cccs3)sc2C)cc1	-1	-1	10	17*	34	-5
Cc1ccc(/C=C/C(=O)C2C(=O)c3ccccc3C2=O)cc1	19	66*	-5	-8	19	14
